Screening data as filed in PubChem.
ELG1 DNA repair: inhibitors of ELG1-dependent DNA repair in HEK293T cells | HEK293T ELG1-luciferase reporter, luminescence, 16 h; DNA damage induced by 5-fluorouridine | Potency, µM (doses to about 46.1 µM), for the others: at the top dose activity change, negative = inhibition, most hits filed as inhibitors | hit rate 2.3% among 330,000 | AID 504467; also: % is scaled to controls: 0 for no effect and ±100 for the full control effect; nearly all actives have a fitted effect of over 55% in size
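Luminescence from the luciferase reporter, measured 30 min after ONE-Glo reagent at room temperature, was the read-out. Beforehand, 2,000 cells per well were exposed for 16 hr at 37 °C to 5-fluorouridine together with compound or vehicle.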
Rab9 prom act: Rab9 promoter activation; hit rate 2.8% among 320,000; Huh7 Rab9 promoter-luciferase reporter, luminescence, 24 h; Potency, µM (series often up to 9.22 µM), for the others: at the highest dose activation, negative = inhibition, hits mostly activators; also: % of control where 0% means no effect; nearly all actives have a fitted effect of over 60% in size
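Huh7 cells stably carrying a Rab9 promoter-luciferase reporter, 1500 cells per well in OP-MEM I with 10% FBS, treated with compound 24 hours at 37C. Luciferase activity read by luminescence after 10 minutes with Amplite reagent.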
ELG1 genotoxic: induces genotoxicity in HEK293T cells with luciferase-tagged ELG1; HEK293T ELG1-luciferase reporter, luminescence, 16 h; Potency, µM (top dose mostly 46 µM), without a hit: at the top dose activity change, positive = activation, actives largely listed as activators; hit rate 1.3% among 330,000; AID 504466; also: % of control where 0% means no effect; nearly all actives have a fitted effect of over 60% in size
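Quantitative HTS format in 1536-well plates. HEK293T ELG1-luciferase reporter cells receive test compound and are incubated 16 hr at 37 °C, 5% CO2; ONE-Glo added, 30 min room temperature, then luminescence read.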
FLuc counter: inhibits or activates purified firefly luciferase, miR-21 counter-screen. purified FLuc, Km substrates, luminescence inhibition. AID 588342. Potency, µM (highest dose often 57.5 µM), for inactives: at the highest dose activity change, negative = inhibition, most hits filed as inhibitors. hit rate 6.9% among 360,000. P08659;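 also: plate controls were vehicle for no effect and reference inhibitor for full effect; nearly all actives have a fitted effect of over 55% in size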
Target sequence (P08659 whole entry, looked up): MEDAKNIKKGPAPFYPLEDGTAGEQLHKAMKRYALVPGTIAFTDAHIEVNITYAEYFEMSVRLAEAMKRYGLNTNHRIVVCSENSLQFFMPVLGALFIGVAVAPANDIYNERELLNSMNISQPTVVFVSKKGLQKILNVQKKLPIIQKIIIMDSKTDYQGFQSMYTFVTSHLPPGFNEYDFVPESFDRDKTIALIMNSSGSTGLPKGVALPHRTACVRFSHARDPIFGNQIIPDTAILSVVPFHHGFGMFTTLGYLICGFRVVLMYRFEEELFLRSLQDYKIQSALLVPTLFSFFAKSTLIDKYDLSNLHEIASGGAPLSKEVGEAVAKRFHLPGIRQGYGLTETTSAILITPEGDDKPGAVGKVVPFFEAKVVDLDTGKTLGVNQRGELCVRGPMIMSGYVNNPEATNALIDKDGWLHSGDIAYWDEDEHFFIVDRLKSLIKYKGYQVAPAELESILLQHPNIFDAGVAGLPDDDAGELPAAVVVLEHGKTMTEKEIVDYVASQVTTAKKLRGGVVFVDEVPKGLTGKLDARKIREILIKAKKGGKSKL
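Purified P. pyralis luciferase (10nM final) with 10uM D-luciferin and 10uM ATP (Km levels) in 50mM Tris acetate pH 7.5, 10mM Mg acetate, 0.01% Tween-20, 0.05% BSA; qHTS 6-point titration, ~60 µM downward; luminescence read.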
SMN2 splice enh: increases expression of the SMN2 splice variant | HEK293 SMN2-luciferase splicing reporter, luminescence, 30-36 h | Potency, µM (series often up to 46.1 µM), inactives show at the highest dose activity change, positive = activation, hits mostly activators | hit rate 2.8% among 210,000 | AID 1458; also: % of control where 0% means no effect; nearly all actives have a fitted effect of over 55% in size
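HEK293 cells carry an SMN2 minigene-luciferase reporter in which exon 7 inclusion puts luciferase in frame. Cells were seeded at 2000 cells/well, attached for 10-12 hours, then exposed to compounds for 30-36 hours at 37C before ONE-Glo luminescence.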
NPC1 prom act: NPC1 promoter activation. Huh7 NPC1 promoter luciferase reporter, 24 h. Potency, µM (top dose mostly 9.22 µM), for the others: at the top dose activation, hits mostly activators. hit rate 2.4% among 320,000. AID 485313; also: % of control where 0% means no effect; nearly all actives have a fitted effect of over 60% in size
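Compounds in DMSO were transferred onto Huh7 NPC1-luciferase reporter cells pre-incubated 2 h; after 24 h at 37 °C, Amplite reagent was dispensed and luminescence recorded 10 min later.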
Starred values were filed as active, the others as inactive; ? = inconclusive; / = not tested or not shown; ! = repeats disagree; [ ] = another dose, or the depositor's remark. Only some compounds are listed: those with a hit (about 9.4% of all), similar ones and a draw of the others. Calls follow the shape of the dose curve; as a rule, active = well fitted curve in the direction sought with a large enough effect; inconclusive = small, poorly fitted or top-dose-only effect, or another doubt; inactive = no such curve, though single readings can be large; an effect the other way counts as inactive or inconclusive. Potency is read from the fitted curve at half-maximal effect.

SMILES	ELG1 DNA repair	Rab9 prom act	ELG1 genotoxic	FLuc counter	SMN2 splice enh	NPC1 prom act
COc1cc(NC(=O)Cn2c(=O)ccc3cc(S(=O)(=O)N4CCCC4)ccc32)cc(OC)c1	/	/	/	-2%	/	/
CCc1ccc(NC(=O)C2CCCN(S(=O)(=O)c3cccc4nsnc34)C2)cc1 (stereo not given)	/	/	/	-1%	-4%	/
CCCCNC(=O)C(CC)Sc1nnc(-c2ccc(F)cc2)c(-c2ccc(F)cc2)n1 (stereo not given)	/	/	/	-6%	/	/
Cc1ccc(NC(=S)NNC(=O)Nc2ccccc2)cc1	?	3.2µM*	?	2.4µM*	13µM*	?
O=C(c1ccc(Cl)c(S(=O)(=O)N2CCCC2)c1)N1CCN(c2ccc(F)cc2)CC1	21µM*	4%	-6%	-2%	-56%	-5%
O=C1CSC(c2cn(-c3ccccc3)nc2-c2cc3ccccc3oc2=O)N1Cc1ccccc1 (stereo not given)	21µM*	-8%	-2%	-1%	-9%	-3%
CCc1nc(SCC(=O)c2cccs2)c2oc3ccccc3c2n1	?	18%	-4%	11µM*	-25%	0%
O=S(=O)(O)c1ccc(NN(c2c(O)ccc3ccccc23)S(=O)(=O)O)cc1	/	/	/	/	-5%[9.22 µM]	/
COc1ccccc1NC(=O)CSc1nnc(-c2ccc(C)cc2)o1	?	1.3µM*	?	-11%	2.5µM*	1.6µM*
O=C(N/N=C/c1ccccc1)c1ccc(CN2C(=O)c3cccc4cccc2c34)cc1	?	4%	-3%	-19%	-7%	-3%
O=[N+]([O-])c1ccc(C23CC4CC(CC(O)(C4)C2)C3)cc1	?	1.6µM*	16%[9.26 µM]	11µM*	/	2.8µM*
Cc1ccc(CNC(=O)CN2C(=O)CCn3nc(-c4ccccc4)cc32)cc1	/	/	/	-17%	/	/
COc1cc(C2c3c(oc4ccc(F)cc4c3=O)C(=O)N2c2nc(C)c(C)s2)cc(OC)c1OC (stereo not given)	/	/	/	4%	16%	/
Cc1ccc(N2C(S)=C(C#N)C(=O)NC2c2cccs2)cc1 (stereo not given)	19%	1%	-1%	-16%	4.5µM*	0%
COc1ccccc1Cc1nc2ccccc2nc1SCC(=O)NCc1ccccc1Cl	/	/	/	-2%	/	/
O=C(NCCc1csc2nc(-c3cccc(F)c3)nn12)c1ccc(Br)o1	/	/	/	-17%	/	/
O=S1(=O)CC/C(=N\Nc2ccccc2)c2ccsc21	9%	-1%	7%	?	-11%	1%
O=C(Nc1ccncc1)Nc1ccc(Cl)cc1	?	6%	14%	21µM*	/	22%
O=C1NCCN/C1=C\C(=O)c1ccc(Br)cc1	?	1.3µM*	10µM*	9.5µM*	/	1.3µM*
C/C(=N\NC(=O)CCCOc1ccc(Cl)cc1C)c1ccc(C)o1	-11%	-6%	-2%	-13%	-23%	-2%
CCOC(=O)N1CCN(C(=O)CCCn2c(=S)[nH]c3ccccc3c2=O)CC1	/	/	/	-2%	-8%	/
COc1cc(/C=C2\COC/C(=C\c3ccc(O)c(OC)c3)C2=O)ccc1O	?	-43%	-17%	17µM*	/	-11%
CCc1ccc(NC(=O)CC2C(=O)N(c3cccc(C)c3)C(=O)N2Cc2cccc(OC)c2)cc1 (stereo not given)	/	/	/	-12%	/	/
Cc1ccsc1C(=O)NC(C)c1ccc2c(c1)OCO2 (stereo not given)	-11%	1%	0%	3%	-9%	-2%
CCOc1cc(/C=C2\C(=O)N(c3ccc(C(N)=O)cc3)N=C2C)ccc1OC(=O)c1cccs1	18%	6%	8%	?	-3%	-1%
SMILES	ELG1 DNA repair	Rab9 prom act	ELG1 genotoxic	FLuc counter	SMN2 splice enh	NPC1 prom act
CNS(=O)(=O)c1cn(CC(=O)N2CCN(c3cccc(Cl)c3)CC2)cc1S(=O)(=O)NC	/	/	/	4%	/	/
Cc1[nH]c(C)c2c(=O)n(-c3ccccc3)ncc12	?	?	21µM*	?	0%	18%
CCN(c1ccccc1)S(=O)(=O)c1nnc(NC(=O)c2ccccc2)s1	/	/	/	2.4µM*	/	/
CC1(C)COCN1COC1CCCCC1	/	/	/	/	-9%[9.22 µM]	/
Cn1cccc1C(=O)N1CCC2(CC1)CN(C(c1ccccc1)c1ccccc1)C2	/	/	/	/	-4%	/
CCCCNS(=O)(=O)c1ccc(NC(=O)C(Sc2ccccc2)c2ccccc2)cc1 (stereo not given)	18µM*	-8%	-6%	0%	-13%[1.84 µM]	-2%
Cc1ccc(-c2nnc(Nc3ccc(Br)cc3)c3ccccc23)cc1S(=O)(=O)N1CCOCC1	/	/	/	-4%	/	/
Cc1ccc(C(=O)OCC(=O)Nc2ccccc2)cc1NC(=O)c1ccco1	?	14%	?	-13%	6%	-3%
Oc1ccccc1-c1cc(-c2cccc(F)c2)n[nH]1	?	14%	?	5.4µM*	?	-1%
COc1ccc(C(=O)O/N=C(\N)c2ccc(OC)c(OC)c2)c(OC)c1	?	24%	?	?	/	24%
O=C(CC1N=C2c3ccccc3N=C(SCC(=O)Nc3cccc(Cl)c3)N2C1=O)NCc1cccs1 (stereo not given)	/	/	/	4%	/	/
N#CCc1ccc(NC(=O)Nc2cccc(Cl)c2)cc1	7%	29%	5%	17µM*	-14%	?
O=C(CCNc1ccccc1)c1ccc2c(c1)OCO2	?	2.5µM*	?	4.8µM*	2%	2.2µM*
COC(=O)CCC(=O)COc1ccc(OC)cc1C#N	?	2.5µM*	?	?	/	?
Cc1c(C(=O)NCc2ccco2)oc2c(F)cccc12	11%	-4%	3%	0%	/	1%
CCN(CC)S(=O)(=O)c1ccc(C)c(NC(=O)/C=C/c2cccs2)c1	16µM*	-1%	-4%	?	-32%	0%
COc1ccccc1C(=O)NC(=O)CSc1nc(C)cs1	10%	9%	-2%	13µM*	/	-3%
Cc1nc2c(sc3nc4c(cc32)COC(C)(C)C4)c(=O)n1Cc1ccccc1	?	?	?	24µM*	-36%	26%
Cc1ccc(Cn2ccnc2C(=O)Nc2ccccc2)cc1	?	1.6µM*	?	7.6µM*	16µM*	4µM*
Cn1c2ccccc2c2nnc(NN)nc21	16%	-6%	4%	-11%	/	3%
CCCCc1ccc(-n2nc3cc(Cl)c(NC(=O)c4ccc(OC)cc4)cc3n2)cc1	/	/	/	-3%	-1%	/
